Laboratory results: ChEMBL document CHEMBL4296182, “CO-ADD screening of NIH NCI Diversity Set V”
Potency and affinity values are given separately.

Tested on: Candida albicans
Conditions: 20 µM

Compound	Inhibition [%]
CN(C)c1ccc2c(c1)Sc1cc(N(C)C)ccc1N2C(=O)c1ccccc1	11
O=C(CC1(O)CCCCC1)OC1CCCC1	2.66
COc1cc2c(cc1OC)C(/C=C/c1ccco1)=NCC2.O=S(=O)(O)O	-0.93
Nc1c(Cl)ncnc1NCCO	2.14
O=[N+]([O-])c1c(N2CCN(CCO)CC2)nc2ccccn12	-0.65
O=S1(=O)CSCS(=O)(=O)C1	5.55
O=c1[nH]c2c(cnn2-c2ccc(Cl)cc2)c(=O)n1-c1cccc(Cl)c1	2.46
CC(C)n1cnc2c(S)ncnc21	2.47
O=[N+]([O-])c1ccc(/C=C\c2ccncc2)cc1	3.43
c1ccc(-c2nc[nH]c2-c2ccccc2)cc1	-1.64
O=C(Nc1cccc([N+](=O)[O-])c1)c1cc2ccccc2cc1O	12.7
CC(C)NCC1CCc2cc(CO)c([N+](=O)[O-])cc2N1 (stereo not drawn) [OXAMNIQUINE]	2.55
COc1ccc2c(=O)cc(-c3cccnc3)oc2c1OC	9.13
COc1ccc(NC2=CC(=S)NC(C)(C)C2)cc1	2.09
C=CCNC(=O)C1COc2ccccc2O1 (stereo not drawn)	1.99
NC(=O)c1ccccc1OCC(=O)Nc1ccc(Cl)c(Cl)c1	4.37
CCCCCCCCCCC(C(=O)O)C1(C(=O)O)CCC(=O)O1 (stereo not drawn)	8.22
CCCN(CCC)CC(=O)N1CC(=O)Nc2ccccc21	3.75
CC(=O)Nc1ccc(S(=O)(=O)N=S(C)C)cc1	3.87
CCN(CC)CCNC(=O)C(Cl)=C1C(Cl)=C(Cl)C(Cl)=C1Cl	1.86

Compound	Inhibition [%]
Nc1ccc(/N=N/c2ccc(O)cc2)c(N)n1	0.86
COC(=O)C1(C)Cc2cc(OC(C)=O)c(OC(C)=O)cc2N1 (stereo not drawn)	-3.71
O=C(OCC(O)COC(=O)c1cccnc1)c1cccnc1	1.84
Sc1cnnc2ccccc12	6.56
O=C(OCC1CCC=CO1)C1CCC=CO1 (stereo not drawn)	0.31
O=C(O)c1ccc(N2CCCCC2)cc1O	8.64
CN1C=C/C(=C/[N+](=O)[O-])N(C)C1=O	1.05
CC1CC=C(O)C12OCC(C)(C)CO2 (stereo not drawn)	0.02
Cn1ncc2c(Nc3ccc(O)cc3)nc(Cl)nc21	5.74
CC(C)C(=O)Nc1cccnc1	0.24
Br.CN(C)c1n/c(=N/Cc2ccco2)ss1	6.89
CCC1(C(=O)OC)CCc2c(cc(OC)c3ccccc23)C1=O (stereo not drawn)	3.67
Nc1n[nH]c(Nc2ccccc2)n1	-0.65
Oc1ncnc(CN2CCCCC2)c1O	-1.92
CC1CCC(C(C)C)C(NC(=O)c2ccncc2)C1 (stereo not drawn)	-0.85
Oc1cc(-c2ccc(Cl)cc2)nc2ccccc12	18.1
CC(=O)O.N=c1ccn2c(n1)OC1C(O)C(CO)OC12 (stereo not drawn)	-0.52
CCOC(=O)C(C)c1c(C(=O)c2ccc(C)nc2)c2ccccc2n1C (stereo not drawn)	0.68
O=C(Nc1cccc(-c2ccccc2)c1)N1CCN(C(=O)Nc2cccc(-c3ccccc3)c2)CC1	-1.22

Tested on: Cryptococcus neoformans
Conditions: Concentration 20 uM; ASSAY_TEST Inhibition of Fungal Growth; detection method Resazurin; Absorption (OD600-OD570); plate type 384well; NBS; CORNING #3640

Compound	Inhibition [%]
CN(C)c1ccc2c(c1)Sc1cc(N(C)C)ccc1N2C(=O)c1ccccc1	-3.81
O=C(CC1(O)CCCCC1)OC1CCCC1	30.45
COc1cc2c(cc1OC)C(/C=C/c1ccco1)=NCC2.O=S(=O)(O)O	-6.67
Nc1c(Cl)ncnc1NCCO	-0.36
O=[N+]([O-])c1c(N2CCN(CCO)CC2)nc2ccccn12	-4.29
O=S1(=O)CSCS(=O)(=O)C1	27.89
O=c1[nH]c2c(cnn2-c2ccc(Cl)cc2)c(=O)n1-c1cccc(Cl)c1	-10.88
CC(C)n1cnc2c(S)ncnc21	-6.64
O=[N+]([O-])c1ccc(/C=C\c2ccncc2)cc1	-1.17
c1ccc(-c2nc[nH]c2-c2ccccc2)cc1	-10.72
O=C(Nc1cccc([N+](=O)[O-])c1)c1cc2ccccc2cc1O	-10.5
CC(C)NCC1CCc2cc(CO)c([N+](=O)[O-])cc2N1 (stereo not drawn) [OXAMNIQUINE]	-8.23
COc1ccc2c(=O)cc(-c3cccnc3)oc2c1OC	-11.85
COc1ccc(NC2=CC(=S)NC(C)(C)C2)cc1	-8.08
C=CCNC(=O)C1COc2ccccc2O1 (stereo not drawn)	-7.01
NC(=O)c1ccccc1OCC(=O)Nc1ccc(Cl)c(Cl)c1	-18.28
CCCCCCCCCCC(C(=O)O)C1(C(=O)O)CCC(=O)O1 (stereo not drawn)	-9.1
CCCN(CCC)CC(=O)N1CC(=O)Nc2ccccc21	-3.68
CC(=O)Nc1ccc(S(=O)(=O)N=S(C)C)cc1	-12.86
CCN(CC)CCNC(=O)C(Cl)=C1C(Cl)=C(Cl)C(Cl)=C1Cl	-2.01

Compound	Inhibition [%]
Nc1ccc(/N=N/c2ccc(O)cc2)c(N)n1	-14.36
COC(=O)C1(C)Cc2cc(OC(C)=O)c(OC(C)=O)cc2N1 (stereo not drawn)	-8.65
O=C(OCC(O)COC(=O)c1cccnc1)c1cccnc1	-7.06
Sc1cnnc2ccccc12	22.39
O=C(OCC1CCC=CO1)C1CCC=CO1 (stereo not drawn)	-9.47
O=C(O)c1ccc(N2CCCCC2)cc1O	-11.23
CN1C=C/C(=C/[N+](=O)[O-])N(C)C1=O	-5.15
CC1CC=C(O)C12OCC(C)(C)CO2 (stereo not drawn)	-5.4
Cn1ncc2c(Nc3ccc(O)cc3)nc(Cl)nc21	-12.05
CC(C)C(=O)Nc1cccnc1	8.85
Br.CN(C)c1n/c(=N/Cc2ccco2)ss1	-13.39
CCC1(C(=O)OC)CCc2c(cc(OC)c3ccccc23)C1=O (stereo not drawn)	-10.67
Nc1n[nH]c(Nc2ccccc2)n1	-7.66
Oc1ncnc(CN2CCCCC2)c1O	-11.85
CC1CCC(C(C)C)C(NC(=O)c2ccncc2)C1 (stereo not drawn)	-11.13
Oc1cc(-c2ccc(Cl)cc2)nc2ccccc12	5.32
CC(=O)O.N=c1ccn2c(n1)OC1C(O)C(CO)OC12 (stereo not drawn)	-12.02
CCOC(=O)C(C)c1c(C(=O)c2ccc(C)nc2)c2ccccc2n1C (stereo not drawn)	-10.08
O=C(Nc1cccc(-c2ccccc2)c1)N1CCN(C(=O)Nc2cccc(-c3ccccc3)c2)CC1	-2.57
